In the library only some 1.3% were active in any assay of this set; here they are far more common.
SARS 3CLpro inh: SARS-CoV 3CLpro protease inhibition; P0C6X7; recombinant SARS-CoV 3CLpro, quenched FRET peptide cleavage; inhibition, % at 6 µM; 0.14% of 290,000 active; in the data active = inhibition above about 12%
Sa ugtP lethal: compounds lethal to S. aureus RN4220 ugtP deletion mutant. OD600 growth, 16 h. growth inhibition, % (concentration not given with the values). 0.54% of 330,000 active. AID 1259309; in the data active = growth inhibition above about 68%
PfHsp40 rescue: compounds rescuing yeast from Plasmodium falciparum HSP40 toxicity | S. cerevisiae expressing PfHsp40, growth rescue, ATP luminescence | 0.68% of 340,000 active | growth rescue, % at 12.5 µM | AID 504582; in the data active = growth rescue above about 28%, passing the limit was not always enough; inconclusive = no clear call, values can overlap the other calls;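 note: yeast W303a lacking pdr1 and pdr3 grown in galactose medium; growth measured after three days at 30 °C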
BJeLR viability: BJeLR cell viability loss; BJeLR (HRASV12) viability, CellTiter-Glo ATP luminescence, 48 h; inhibition, % (no concentration beside the values); 0.17% of 300,000 active; AID 1554; in the data active = inhibition above about 50%; inconclusive = no clear call, values can overlap the other calls
RN4220 kill: S. aureus RN4220 growth inhibition. OD600, 16 h. 0.33% of 330,000 active. inhibition, % (no concentration beside the values); in the data active = inhibition above about 85%
Of the large screens only hits and unclear results are named; the others gave an inactive call.

Cc1ccc(S(=O)(=O)N2C(c3ccc(Cl)cc3)CC=C(C(=O)O)C2c2ccc(Cl)cc2)cc1 (stereo unspecified)	none (no result: SARS 3CLpro inh, PfHsp40 rescue, BJeLR viability)
C=CCN1C(=O)C(O)(CC(=O)c2ccccc2)c2ccccc21 (stereo unspecified)	none
O=C(/C=C/c1ccco1)NC(=S)Nc1ccccc1N1CCCC1	Sa ugtP lethal 99, PfHsp40 rescue 59
COc1ccc(S(=O)(=O)N2CCC(C(=O)Nc3ccc4c(c3)OCCO4)CC2)cc1OC	none
COc1cc(NC(=O)C2CCCN(c3ncnc4c3nc3n4CCCCC3)C2)cc(OC)c1OC (stereo unspecified)	PfHsp40 rescue 44
COCc1c(C(C)C)nc(C(C)C)c(/C=C/[C@@H](O)C[C@@H](O)CC(=O)O)c1-c1ccc(F)cc1	BJeLR viability 72 (no result: SARS 3CLpro inh, Sa ugtP lethal, PfHsp40 rescue, RN4220 kill)
CCOC(=O)c1[nH]c(C)c(C(=O)NC(C)(C)C)c1C	none
OC(Cn1cncn1)(Cn1cncn1)c1ccc(F)cc1F	PfHsp40 rescue 179 (no result: SARS 3CLpro inh)
CCn1cc(C(=O)O)c(=O)c2cc(F)c(N3CCN(C(=S)NC(=O)c4ccccc4)CC3)cc21	Sa ugtP lethal 99, RN4220 kill 99
CC(=NNc1cc(C)nc(-c2ccccc2O)n1)c1ccccc1O	none (no result: SARS 3CLpro inh, PfHsp40 rescue, BJeLR viability)
Cc1cc(C)cc(OCC(=O)N(C)CC(=O)Nc2ccc(Cl)c(C(F)(F)F)c2)c1	PfHsp40 rescue 51 (no result: SARS 3CLpro inh, BJeLR viability)
Cc1onc(-c2c(Cl)cccc2Cl)c1C(=O)N/N=C(\N)COc1ccc(Cl)cc1	PfHsp40 rescue 599 (no result: Sa ugtP lethal, RN4220 kill)
CCOc1ccc(NC(=O)CN(C)C(=O)Cc2n[nH]c(=O)c3ccccc23)cc1OCC	none (no result: SARS 3CLpro inh, BJeLR viability)
C/[N+]([O-])=C/c1c(OCc2ccccc2)ccc2ccccc12	PfHsp40 rescue inconclusive
COc1c(N2CCN[C@H](C)C2)c(F)cc2c(=O)c(C(=O)O)cn(C3CC3)c12	none (no result: Sa ugtP lethal, PfHsp40 rescue, RN4220 kill)
CCOC(=O)c1c(N)sc2c1CCS(=O)(=O)C2	none
c1ccc2c(c1)cc1ccc3cccc4ccc2c1c34	none (no result: SARS 3CLpro inh, BJeLR viability)
O=Cc1nc(-c2ccccc2Cl)n2ccccc12	none
Nc1ccc2ncccc2c1N	none (no result: SARS 3CLpro inh, BJeLR viability)
Cn1c(CNC(=O)c2ccco2)nnc1SCC(=O)Nc1ccc(Br)cc1F	none
COC(=O)C1=C(c2ccc3ccccc3c2)CC2CCC1N2C(=O)NCC1CC1 (stereo unspecified)	none (no result: SARS 3CLpro inh, PfHsp40 rescue, BJeLR viability)
COC(=O)CCn1[nH]c(=O)c2ccccc2c1=O	none
CC(C)(C)n1nc(-c2ccc(F)cc2)c2c(N)ncnc21	PfHsp40 rescue 454
COc1ccc(CNC(=O)C2(C)Cc3ccccc3C(=O)O2)cc1 (stereo unspecified)	none
CCCn1c(=O)c(C(=O)NNS(=O)(=O)c2ccc(NC(=O)OC)cc2)c(O)c2ccccc21	Sa ugtP lethal 97, RN4220 kill 97
O=c1c2cc(Br)ccc2nc(-c2ccc([N+](=O)[O-])cc2)n1O	PfHsp40 rescue 160.0
Cc1ccc(-c2csc(NC(=O)c3cccc(C)c3)c2C(=O)O)cc1	PfHsp40 rescue 60 (no result: SARS 3CLpro inh)
Cc1ccc(SCc2cc(-c3ccc(Cl)cc3)on2)cc1	none
COc1ccc(Cl)cc1C(Nc1cccnc1)c1ccc2cccnc2c1O (stereo unspecified)	PfHsp40 rescue 88.8
CC1=NN(c2ccccc2)C(=O)C1/C=C1/C(=O)NC(=O)N(c2cc(C)cc(C)c2)C1=O (stereo unspecified)	none (no result: Sa ugtP lethal, RN4220 kill)
COc1ccccc1C1CCN(C(=O)c2cnn(-c3ccccc3)c2C)CC1	none
COc1cccc(C(=O)NC(=S)Nc2ccccc2N2CCCCC2)c1	Sa ugtP lethal 89
Cc1ccn2c(NC3CCCC3)c(-c3ccncc3)nc2c1	none
COc1cccc(CNC(=O)C(C)n2nc(C)n3c(cc4occc43)c2=O)c1 (stereo unspecified)	none
CN(C(=O)CSc1nnc(-c2ccccc2)n1C)C1CCS(=O)(=O)C1 (stereo unspecified)	PfHsp40 rescue 44
O=C1c2ccccc2C(=O)N1C/C=C/c1ccccc1	none
Cn1c(C=O)c(C#Cc2ccccc2)c2ccccc21	Sa ugtP lethal 100 (no result: SARS 3CLpro inh, BJeLR viability)
CC(CCC(C)C(C)(C)C)[C@@H]1CC[C@H]2C3C[C@H](OS(O)(=S)=S)[C@H]4C[C@H](OS(O)(=S)=S)[C@@H](OS(O)(=S)=S)C[C@]4(C)[C@H]3CC[C@]12C (stereo partly specified) (tested in a mixture with another compound)	PfHsp40 rescue 104 (no result: SARS 3CLpro inh, Sa ugtP lethal, BJeLR viability, RN4220 kill)
CC(=NNC(=O)c1ccco1)c1ccc(NC(=O)c2ccccc2)cc1	none (no result: SARS 3CLpro inh, PfHsp40 rescue, BJeLR viability)
Cc1ccsc1C(=O)OCc1nc2ccccc2c(=O)[nH]1	none (no result: BJeLR viability)
O=C(Cc1ccc(Cl)cc1)NNC(=S)NC(=O)c1cccs1	none
O=C(Nc1ccc(C2=NCCN2)cc1)c1ccc(C(=O)Nc2ccc(C3=NCCN3)cc2)c(Cl)c1	PfHsp40 rescue 234 (no result: Sa ugtP lethal, RN4220 kill)
O=S(=O)(Nc1nccs1)c1ccc(Br)cc1	none
Cc1cc(C)c2c(c1)cc(C)c1nnc(SCC(=O)N3CCCc4ccccc43)n12	Sa ugtP lethal 96
O=C(CSc1ccc(F)cc1)N1CCC(c2nc3ccccc3s2)CC1	none
O=C(Oc1c(Cl)cc(Cl)c2cccnc12)c1cccc([N+](=O)[O-])c1	Sa ugtP lethal 97, RN4220 kill 97
Cc1ccc(S(=O)(=O)N2C(c3ccc(Cl)c(Cl)c3)CC=C(C(=O)O)C2c2cccc(Cl)c2)cc1 (stereo unspecified)	Sa ugtP lethal 100, RN4220 kill 88 (no result: SARS 3CLpro inh, PfHsp40 rescue, BJeLR viability)
O=c1c2ccccc2nc(/C=C/c2ccc([N+](=O)[O-])o2)n1-c1ccc(O)cc1	Sa ugtP lethal 100, BJeLR viability 64, RN4220 kill 99
CNC(=O)c1cc2c(cn1)[nH]c1ccccc12	PfHsp40 rescue 60 (no result: SARS 3CLpro inh)
O=C(CSc1nc2ccccc2c(=O)n1Cc1ccccc1)Nc1ccc(Br)cc1C(=O)O	Sa ugtP lethal 99
Cn1c(=O)c(C(=O)NNC(=O)c2ccccc2F)c(O)c2ccccc21	none
O=C(CN1CCN(c2ncc(C(F)(F)F)cc2Cl)CC1)NCCNc1ncc(C(F)(F)F)cc1Cl	PfHsp40 rescue 294
Cc1cc(C)nc(NC(N)=NC(C)c2ccccc2)n1 (stereo unspecified)	Sa ugtP lethal 94 (no result: PfHsp40 rescue)
CSc1nnc2n(C)c3c(c(=O)n12)C1(CCCC1)Cc1ccccc1-3	none
O=C1C(Nc2ccccc2)=C/C(=N/S(=O)(=O)c2cccs2)c2ccccc21	PfHsp40 rescue 266 (no result: Sa ugtP lethal, RN4220 kill)
Cc1csc(NC(=O)c2cccc([N+](=O)[O-])c2C(=O)O)n1	none
O=C1c2ccccc2C(=O)c2c1ccc1c(=O)n(-c3ccccc3)[nH]c21	none
O=C(Cc1ccc(Br)cc1)N1CCOCC1	PfHsp40 rescue 36
CCc1nn(C(C)C(=O)N2CCN(c3ccc(OC)cc3)CC2)c(=O)c2cc3occc3n12 (stereo unspecified)	PfHsp40 rescue 112
Cc1ccc(S(=O)(=O)N(CC(=O)NCc2cccs2)c2ccccc2)cc1	PfHsp40 rescue 42 (no result: SARS 3CLpro inh, BJeLR viability)
O=C(Cc1cccs1)NNC(=S)NCc1ccc(Cl)cc1	PfHsp40 rescue 72.0
CCOC(=O)c1sc(=S)n(-c2ccc(OC)cc2)c1C	none (no result: PfHsp40 rescue)
CCOC(=O)C1(C(=O)OCC)NC(=O)CC1C (stereo unspecified)	none (no result: SARS 3CLpro inh, BJeLR viability)
CNC(=O)c1sc(-c2ccccc2)nc1C	PfHsp40 rescue 93
O=C(/C(=N/N=C/c1ccc(O)c(O)c1O)c1ccccc1)c1ccccc1	PfHsp40 rescue 520 (no result: Sa ugtP lethal, RN4220 kill)
